Here are results for 18 compounds from PubChem BioAssay (NCATS).

Inconclusive results are not listed. Entries that show only a call come without a potency. Calls of active or inactive are those of the source. Calls follow the shape of the dose curve; as a rule, active = well fitted curve in the direction sought with a large enough effect; inconclusive = small, poorly fitted or top-dose-only effect, or another doubt; inactive = no such curve, though single readings can be large or run the other way.
Potency is read from the fitted curve at half-maximal effect.

This assay is described as follows: qHTS for Inhibitors of the vitamin D receptor (VDR): Hit Validation using a Texas Red Assay (AID 602201). Conditions: VDR coregulator binding, Texas Red fluorescence polarization; series mostly up to 57.1 µM. An excerpt:
The vitamin D receptor (VDR) is a ligand-activated transcription factor and is partially responsible for the regulation of the endocrine system. This includes the transcriptional regulation of genes involved in the production of the parathyroid hormone (PTH) and the regulation of the blood calcium level. High levels of PHT can cause hypercalcemia in the case of primary and tertiary hyperparathyroidism. The VDR-mediated gene regulation, activated by its ligand 1,25-dihydroxyvitamin D3 (1,25-(OH)2D3), is governed by the recruitment of coactivators. Our hypothesis is that small molecules, with the ability to inhibit the interaction between VDR and certain coactivators, are able to selectively modulate VDR-mediated transcription. Our long term objective is the application these VDR-coactivator inhibitors to study the role of VDR-coactivator binding for specific VDR regulated genes. Ultimately, these molecules can be developed into new treatments for hypercalcemic hyperparathyroidism. No small molecule or non-peptide inhibitors are known for the VDR-coactivator interaction.
In a collaboration between the University of Wisconsin, Milwaukee and the NIH Chemical Genomics Center (NCGC) a HTS-compatible enzymatic assay was developed. The assay uses fluorescence polarization as its read-out to measure the inhibition between VDR and coregulator peptide SRC2-3 exerted by small molecules. This assay was used to screen the NIH Molecular Libraries Small Molecule Repository (MLSMR). The HTS assay detects polarization at 665 nm emitted by the Alexa Fluor 647 dye. This validation assay detects polarization of the emission from Texas-Red at 615 nm.
NIH Chemical Genomics Center [NCGC]
NIH Molecular Libraries Probe Centers Network [MLPCN]
Assay Submitter (PI): Alexander Arnold, University of Wilwaukee
Four microliter of either 1.5 uM VDR-LBD, […], and 7 nM Texas Red (all final concentrations) in columns 1, 2, and 5 to 48 or 7 nM Texas Red in columns 3 and 4 are dispensed into black medium-binding solid bottom Greiner plates. Both solutions are kept at 4 deg C and protected from light and dispensed using a Kalypsys dispenser. Then 23nl of compounds and controls are added with Kalypsys pintool. The control is 26.5 mM CBT358 (final concentration of 151 uM) and the compounds' final range in concentration is 457 nM - 114 uM. Plate is centrifuged at 1000 RPM for 15 seconds to remove any residual bubbles. The plate is then incubate at ambient room temperature for 2 hours. It is then read on the Envision for a fluorescent polarization read-out (Ex 595 nm/Em 615 nm)
(In general: In qHTS, concentration-response curves come from the screen itself.)
Consider `CCOC(=O)c1c(NS(=O)(=O)c2ccccc2)n(CCCOC)c2nc3ccccc3nc12`, for which the Potency is 3.55 µM (active).
To `COc1cccc(C2CC3C(=O)C=CC2N3Cc2ccccc2)c1` (stereo not drawn) belongs 28.2 µM (active).
For `O=C(O)CCn1cc(C=C2C(=O)NC(=S)NC2=O)c(-c2cccc(Cl)c2)n1`, the Potency result is “inactive”.
To `O=C(O)CCn1cc(C=C2C(=O)NC(=S)NC2=O)c(-c2cccc(Br)c2)n1` belongs “inactive”; to `COc1cc(/C=C/[N+](=O)[O-])ccc1O`, “inactive”.
Turning to `Cc1ccccc1N1C(=O)NC(=O)/C(=C\c2cnn(-c3ccccc3)c2)C1=O`, the Potency entry was “inactive”.
To `CN1C(=O)NC(=O)/C(=C\C=C\c2ccccc2[N+](=O)[O-])C1=O` belongs “inactive”.
Under `CN1CCC(O)(c2cccs2)C(C(=O)c2cccs2)C1` (stereo not drawn) stands 28.2 µM (active); under `Cc1nn(Cc2ccccc2)c(C)c1C=C1C(=O)NC(=S)NC1=O`, “inactive”; under `CC(C)n1c(O)c(C2c3cc(Cl)ccc3Oc3[nH]c(=O)n(C(C)C)c(=O)c32)c(=O)[nH]c1=O` (stereo not drawn), “inactive”.
Under `COC(=O)COc1ccc(/C=C2\C(=O)NC(=S)N(c3ccc(C)cc3)C2=O)cc1OC` stands “inactive”.
`O=C1NC(=O)C(=Cc2ccc(-c3ccc(S(=O)(=O)N4CCOCC4)cc3)o2)C(=O)N1`: the Potency result is “inactive”.
In the case of `CN1C2CCC1/C(=C/c1ccccn1)C(=O)/C2=C\c1ccccn1`, the Potency result was “inactive”.
In the case of `O=C1NC(=O)C(=Cc2ccc(-c3cc(Cl)ccc3[N+](=O)[O-])o2)C(=O)N1`, the Potency entry was “inactive”.
As for `O=C(O)CCC(=O)NCCC1=c2ccccc2=N/C1=C\c1c(O)n(Cc2ccc(F)cc2)c(=S)[nH]c1=O`, the Potency result was “inactive”.
Under `Cc1ccc(N2C(=O)NC(=O)/C(=C\c3cnc(-c4ccccc4)nc3)C2=O)cc1` stands “inactive”; under `O=c1oc2ccccc2c(O)c1[C@H]1c2ccc(O)cc2Oc2c1c(=O)oc1ccccc21`, “inactive”; under `O=C1NC(=O)N(c2ccccc2)C(=O)/C1=C/c1ccc([N+](=O)[O-])s1`, “inactive”.
